The text below walks through data of PubChem BioAssay (NCI).

About 79,000 compounds went through this panel and 15% of them were active in at least one assay; those are over-represented in the sample as a whole. A number with no mark means an inactive call. Activity calls are given as the source filed them. No stated cut-off is given here; in the data, active means growth inhibition above about 70%; inactive means the rest.

Test [1] is described as follows: NCI Yeast Anticancer Drug Screen. Data for the rad50 strain (AID 155).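 Further: 0% = growth of vehicle-only cultures of the same strain.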 To be noted: S. cerevisiae rad50 strain growth inhibition; at 50.0 µM; active compounds read high. A digest of the protocol:
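Growth of the mutant yeast was measured after compound exposure and referenced to vehicle-treated cultures.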

The nature of test [2]: NCI Yeast Anticancer Drug Screen. Data for the mec2-1 strain (AID 157). The following applies: S. cerevisiae mec2-1 strain, at 50.0 µM, active compounds read high. The method, boiled down: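 mec2-1 yeast strain, carrying an alteration in DNA damage repair or cell cycle control, was exposed to compounds; growth inhibition was measured relative to vehicle-treated controls.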
A short description of test [3]: NCI Yeast Anticancer Drug Screen. Data for the sgs1 mgt1 strain (AID 161).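 Further: 0% = growth of cultures given vehicle only.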 To be noted: S. cerevisiae sgs1 mgt1 strain, at 50.0 µM, active compounds read high. A digest of the protocol: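 This yeast growth screen uses a strain with defined DNA-repair lesions; compound-treated growth is compared with vehicle-treated growth.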
Test [4] can be described thus: NCI Yeast Anticancer Drug Screen. Data for the cln2 rad14 strain (AID 165).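 Further: 0% = growth equal to vehicle treated cultures.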 To be noted: S. cerevisiae cln2 rad14 strain, at 50.0 µM, active compounds read high. The method, boiled down: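 Yeast carrying cln2 and rad14 alterations (cell cycle control and DNA damage repair) were exposed to compounds. Growth inhibition was measured against vehicle-treated controls.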
Test [5] in a line: NCI Yeast Anticancer Drug Screen. Data for the bub3 strain (AID 167). The following applies: S. cerevisiae bub3 mutant strain, at 50.0 µM, active compounds read high. A digest of the protocol:
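Whole-cell yeast assay. The mutant strain was incubated with compounds, and growth inhibition was determined by comparison with vehicle-treated cells.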

Test [6] can be described thus: NCI Yeast Anticancer Drug Screen. Data for the mlh1 rad18 strain (AID 175). The following applies: S. cerevisiae mlh1 rad18 strain growth inhibition; at 50.0 µM; active compounds read high. The method, boiled down: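 Growth inhibition of the yeast strain was measured after compound exposure and expressed relative to vehicle-treated controls. The strain carries defined defects in DNA damage repair.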

On to `CC(C)(NC(=O)c1ccccc1)NC(=O)c1ccccc1`, for which the growth inhibition in test [1] was 5.35%; in test [2] it was -10.1%; in test [3], -5.8%; in test [4], -38.2%; in test [5], 5.55%; in test [6], -6.35%.

For `Cc1c(Cc2ccccc2)c(N2CCOCC2)n2c(nc3ccccc32)c1C#N`, the growth inhibition was 4.75% in test [1]; 5.25% in test [2]; 0.65% in test [3]; -4.55% in test [4]; -2.8% in test [5]; 5.65% in test [6].

Regarding `ClCC1OC1CCl` (stereo unspecified), the growth inhibition in test [1] was 22.1%; in test [2] it was 3.05%; in test [3], 1.1%; in test [4], -10.6%; in test [5], 9.8%; in test [6], 1.95%.

`COc1cccc(CCO)c1OC`: the growth inhibition in test [1] is 1.3%; in test [2] it was -13.2%; in test [3], 10.9%; in test [4], -10.4%; in test [5] it was 5.2%; in test [6], 10.9%.

For the molecule `NC(=O)c1cc[n+](-c2ccc([N+](=O)[O-])cc2[N+](=O)[O-])cc1`, the growth inhibition in test [1] was 19.2%; in test [2] it was 0.45%; in test [3], 27.2%; in test [4] it was 34.6%; in test [5], 19.2%; in test [6] it was 56.5%.

With `NC1=Nc2cc(Cl)ccc2Sc2nc3ccccc3n21`, the growth inhibition was -18.4% in test [1]; -65.4% in test [2]; -17.6% in test [3]; 0.55% in test [4]; 10.9% in test [5]; -2.8% in test [6].

As for `O=c1c2c(oc(=Nc3ccccc3)n1-c1ccccc1)CC1(CCCCC1)C2`, the growth inhibition in test [1] is 5.45%; in test [2], 1.75%; in test [3], -0.1%; in test [4], -15.2%; in test [5] it was -10.9%; in test [6], -4.2%.

Regarding `C1CC2CC1CC2C1CO1` (stereo unspecified), the growth inhibition is 3.45% in test [1]; -6.15% in test [2]; 4.85% in test [3]; 0.75% in test [4]; 0.5% in test [5]; 4.7% in test [6].

In the case of `O=C(C(c1ccccc1)C(F)(F)F)N1CCCC1` (stereo unspecified), the growth inhibition in test [1] is 7.4%; in test [2], -7.8%; in test [3] it was 5.05%; in test [4], -13.3%; in test [5], 13.8%; in test [6], 0.6%.

On to `O=C1C2=Nc3ccccc3C(O)N2c2ccccc21` (stereo unspecified), for which the growth inhibition was 12.8% in test [1]; 22.4% in test [2]; 12% in test [3]; 47.4% in test [4]; 17.3% in test [5]; 8.75% in test [6].

Take `O=C(/C=C/c1cccs1)c1ccc([N+](=O)[O-])cc1`: the growth inhibition was -59% in test [1]; -58.7% in test [2]; -27.6% in test [3]; -6.3% in test [4]; -23.1% in test [5]; -21.6% in test [6].

Consider `O=C(O)c1ccc2ccccc2c1C(=O)c1ccc(F)cc1`, for which the growth inhibition was 10.1% in test [1]; -1.6% in test [2]; 17.9% in test [3]; 18.3% in test [4]; 20.3% in test [5]; 3.1% in test [6].

Regarding `Cc1cc(Cl)c(Cl)cc1NC(=O)C(Br)C(Br)c1ccccc1` (stereo unspecified), the growth inhibition in test [1] was 75.8% (active); in test [2], 71.3% (active); in test [3], 74.3% (active); in test [4], 68.7%; in test [5] it was 78.5% (active); in test [6], 82.2% (active).

For `COc1ccc(Cc2cc(OC)c(OC)c(OC)c2)cc1O`, the growth inhibition in test [1] was 2.2%; in test [2], 11.4%; in test [3], -16.4%; in test [4] it was -22.1%; in test [5], 19.9%; in test [6], -21.2%.

With `CCOC(=O)NC(=O)c1cn(CCN2CCN(C(=O)NCCCCCCNC(=O)N3CCN(CCn4cc(C(=O)NC(=O)OCC)c(=O)n(CCN(CC)CC)c4=O)CC3)CC2)c(=O)n(CCC(CC)CC)c1=O`, the growth inhibition in test [1] was -10.1%; in test [2], 8.7%; in test [3] it was -6.65%; in test [4], -20.9%; in test [5], 2.5%; in test [6], -31.5%.

With `CCC(=O)Nc1ccc(C)cc1C`, the growth inhibition in test [1] is 23.7%; in test [2], 12.9%; in test [3], 9.8%; in test [4], 13.7%; in test [5] it was 2.6%; in test [6] it was 3.45%.

Consider `NC[C@H]1Nc2ccccc2[C@@H](O)C1O` (stereo partly specified), for which the growth inhibition was 14.6% in test [1]; 6.95% in test [2]; 0.4% in test [3]; 8.9% in test [4]; 12.6% in test [5]; -12.1% in test [6].

Regarding `CC(=O)NNC(=O)NCCCCCCNC(=O)NNC(C)=O`, the growth inhibition is 16.1% in test [1]; 20.2% in test [2]; 25.4% in test [3]; 16.2% in test [4]; 17.9% in test [5]; 26.5% in test [6].

For the molecule `CC(C)(C#N)C(C)(C)c1cnc2ccccc2c1`, the growth inhibition in test [1] is 15.2%; in test [2], -7.15%; in test [3], -9.4%; in test [4], -52.5%; in test [5] it was -2.25%; in test [6], -12.4%.

Turning to `CCCCCCCCCCCCCCCCOc1ccc(S(=O)(=O)N/N=c2/sc(-c3ccccc3Cl)nn2C)cc1C(=O)O`, the growth inhibition in test [1] was -18.6%; in test [2], -20.2%; in test [3], 13.3%; in test [4] it was -18.2%; in test [5] it was 6.9%; in test [6], -4.15%.

Take `CCOC(=O)c1ccc2c(c1)CCC(C)(C)O2`: the growth inhibition was -5.55% in test [1]; -4.8% in test [2]; 7.3% in test [3]; -13.9% in test [4]; 11.5% in test [5]; -7.15% in test [6].
